The source of these data is paper PMC4336329 (PLoS ONE, 2015).

Out of some 310,000 compounds screened, about 2,200 (0.71%) showed an effect of 50% or more. The effect is printed as a negative number. The sample holds strong results, similar compounds and a random draw of the others, so the mix is not that of the screen.

The target in the assay is human ether-à-go-go-related gene (hERG) potassium channel (human, UniProt Q12809). The experiment in a line: primary screen, population patch clamp on CHO cells stably expressing hERG; higher = less effect of the substance.
Chain of human ether-à-go-go-related gene (hERG) potassium channel (Q12809 whole entry, looked up): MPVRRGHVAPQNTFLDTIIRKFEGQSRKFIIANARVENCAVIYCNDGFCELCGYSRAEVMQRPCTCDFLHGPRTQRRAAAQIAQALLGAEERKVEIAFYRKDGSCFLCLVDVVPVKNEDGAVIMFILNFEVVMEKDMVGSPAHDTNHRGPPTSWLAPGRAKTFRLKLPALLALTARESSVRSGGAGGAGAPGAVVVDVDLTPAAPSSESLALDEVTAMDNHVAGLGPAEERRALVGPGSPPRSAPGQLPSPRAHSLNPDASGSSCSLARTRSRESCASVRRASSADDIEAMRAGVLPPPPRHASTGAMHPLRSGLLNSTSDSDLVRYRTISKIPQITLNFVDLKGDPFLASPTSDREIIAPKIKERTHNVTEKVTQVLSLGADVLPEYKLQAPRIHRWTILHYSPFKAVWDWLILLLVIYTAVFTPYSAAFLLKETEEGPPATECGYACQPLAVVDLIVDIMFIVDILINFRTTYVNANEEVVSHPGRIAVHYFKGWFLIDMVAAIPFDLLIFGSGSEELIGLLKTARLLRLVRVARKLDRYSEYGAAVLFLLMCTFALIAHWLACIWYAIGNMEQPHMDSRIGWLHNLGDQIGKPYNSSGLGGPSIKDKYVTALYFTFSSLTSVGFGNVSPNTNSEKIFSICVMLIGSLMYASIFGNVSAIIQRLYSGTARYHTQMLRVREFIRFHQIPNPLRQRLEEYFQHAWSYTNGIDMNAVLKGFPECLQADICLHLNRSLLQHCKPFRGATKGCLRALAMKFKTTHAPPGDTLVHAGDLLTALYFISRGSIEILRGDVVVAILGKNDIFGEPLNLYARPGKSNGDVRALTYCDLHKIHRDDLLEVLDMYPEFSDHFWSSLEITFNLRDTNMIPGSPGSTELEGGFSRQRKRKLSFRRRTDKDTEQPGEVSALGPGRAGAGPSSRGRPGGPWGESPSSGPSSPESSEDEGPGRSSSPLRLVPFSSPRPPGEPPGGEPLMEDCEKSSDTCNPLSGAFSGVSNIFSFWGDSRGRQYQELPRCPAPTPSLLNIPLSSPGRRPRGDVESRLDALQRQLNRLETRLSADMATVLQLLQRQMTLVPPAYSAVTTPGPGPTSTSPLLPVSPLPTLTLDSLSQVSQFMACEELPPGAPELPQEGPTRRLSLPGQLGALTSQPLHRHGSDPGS
Take `CCSCc1nnc(SCC(=O)c2ccc(OC)cc2)n1C`: the “hERG current change (%, negative = inhibition) at 1uM” value is 2.03%.

For the molecule `OCC1(Cc2cccc(F)c2)CCN(Cc2cccc3nccnc23)CC1`, the “hERG current change (%, negative = inhibition) at 1uM” value is -19.8%. In the case of `OCC1(CCc2ccccc2)CCN(Cc2c(F)ccc(F)c2F)CC1`, the “hERG current change (%, negative = inhibition) at 1uM” value is 7.97%.

Take `CCOC(=O)c1c(CN(CC)CC)n(-c2ccccc2)c2ccc(O)cc12`: the “hERG current change (%, negative = inhibition) at 1uM” value is recorded as -45.6%. In the case of `Cc1cccc(CSc2ccc3nnc(-c4ccccn4)n3n2)c1` it was -58.9%; in that of `Cc1cc(C)n(-c2cc(N3CCN(C(=O)c4ccc(C(C)(C)C)cc4)CC3)ccc2[N+](=O)[O-])n1`, 3.39%. Turning to `Cc1cc(CN(C)C(=O)c2ccc(OC3CCN(Cc4ccccn4)CC3)cc2)on1`, the “hERG current change (%, negative = inhibition) at 1uM” value is -2.96%. With `CC(=O)c1ccc(S(=O)(=O)Nc2ccccc2C(=O)NC2CC2)cc1`, the “hERG current change (%, negative = inhibition) at 1uM” value stood at 9.72%. As for `CC(C(=O)Nc1cccc([N+](=O)[O-])c1)N1CCN(C/C=C/c2ccccc2)CC1` (stereo not shown), the figure is -74.2%; as for `O=C(NCC1CCCN(Cc2cccc(OCCO)c2)C1)c1ccc(F)cc1` (stereo not shown), 2.83%; as for `COc1ccc(/C=C/CN2CCCC(CO)(Cc3cccc(Cl)c3)C2)cc1` (stereo not shown), 3.25%. Consider `Cc1ccccc1OCC(O)CN1CCN(CC(O)COc2ccccc2C)C(C)C1.O=C(O)C(=O)O` (stereo not shown), for which the “hERG current change (%, negative = inhibition) at 1uM” value is reported as -29%. With `COc1ccc(NC(=O)CCn2ccnc2)c(OC)c1`, the “hERG current change (%, negative = inhibition) at 1uM” value is 9.53%. Consider `Cc1ccc(CN2CCN(CC(=O)N=Nc3c(O)[nH]c4ccccc34)CC2)cc1`, for which the “hERG current change (%, negative = inhibition) at 1uM” value is on record as -75.3%.

In the case of `CCN(CC)CCCNC(=O)c1cn(C)c2ccc(S(=O)(=O)N(C)C3CCCCC3)cc2c1=O`, the “hERG current change (%, negative = inhibition) at 1uM” value is 12.2%. For the molecule `CN(C)CCN(C(=O)CN1C(=O)c2ccccc2C1=O)c1nc2cc3c(cc2s1)OCO3.Cl`, the “hERG current change (%, negative = inhibition) at 1uM” value is recorded as 7.04%.

Take `COc1cccc(Cn2c(-c3cccs3)noc2=O)c1`: the “hERG current change (%, negative = inhibition) at 1uM” value is -8.06%. `CC1=C(C(N)=O)C(c2ccc(Br)cc2)n2nc(CCCO)nc2N1` (stereo not shown): the “hERG current change (%, negative = inhibition) at 1uM” value is given as 13.1%. With `COc1ccc(O)c(CN2CCN(CCCc3ccccc3)C(CCO)C2)c1` (stereo not shown), the “hERG current change (%, negative = inhibition) at 1uM” value is -21.7%.

Take `O=C(COC(=O)Cc1c(F)cccc1Cl)NCCC1=CCCCC1`: the “hERG current change (%, negative = inhibition) at 1uM” value is 7.46%. In the case of `Cc1ccc(C(=O)c2cc(Br)ccc2N)cc1`, the “hERG current change (%, negative = inhibition) at 1uM” value came out at 12.5%. For the molecule `NC(=O)C1CCCc2c1n(Cc1ccccc1)c1ccccc21` (stereo not shown), the “hERG current change (%, negative = inhibition) at 1uM” value was 9.63%.

On to `Cc1ccc(S(=O)(=O)c2cc3c(=O)n4cccc(C)c4nc3n(CC3CCCO3)c2=N)cc1C` (stereo not shown), for which the “hERG current change (%, negative = inhibition) at 1uM” value was 12.9%. For `CN1CCN(c2ccc([N+](=O)[O-])cc2NC(=O)c2ccco2)CC1`, the “hERG current change (%, negative = inhibition) at 1uM” value worked out at -22.4%.

On to `O=C(CN1CCC(Cc2ccccc2)CC1)N1CCc2ccccc2C1`, for which the “hERG current change (%, negative = inhibition) at 1uM” value was -62.2%. In the case of `COc1ccc(CNC(=O)C2CSC(c3ccc(OC)cc3)N2C(C)=O)cc1` (stereo not shown), the “hERG current change (%, negative = inhibition) at 1uM” value was 5.4%.

`O=C1N(C2CCCC2)C[C@@H]2C[C@@H](c3cccn3-c3nccs3)N3CCC[C@@]123`: the “hERG current change (%, negative = inhibition) at 1uM” value is -60.3%. For `Cc1ccc(-c2csc3nc(C(C)C)oc(=O)c23)c(C)c1`, the “hERG current change (%, negative = inhibition) at 1uM” value is 13.5%. Regarding `Cc1ccc(-c2csc(N(CCCN(C)C)C(=O)c3ccco3)n2)cc1.Cl`, the “hERG current change (%, negative = inhibition) at 1uM” value is -36.6%.

For `Fc1ccc(N2Cc3ccsc3C=N2)cc1`, the “hERG current change (%, negative = inhibition) at 1uM” value was determined as 9.09%. For the molecule `c1cc2c(cc1C1CCCCC1)c1c3n2CCN=C3CCC1`, the “hERG current change (%, negative = inhibition) at 1uM” value was 11.4%. Turning to `NC(=O)CN1CCN(Cc2ccc3c(c2)OCO3)CC1`, the “hERG current change (%, negative = inhibition) at 1uM” value is given as 22.5%. For `CC(C)c1csc(CN2CCN(Cc3ccc(F)cc3)C(CCO)C2)n1` (stereo not shown), the “hERG current change (%, negative = inhibition) at 1uM” value worked out at -4.26%. Take `O=C(NCCc1ccccc1)/C(=C\c1ccc([N+](=O)[O-])cc1)NC(=O)c1ccco1`: the “hERG current change (%, negative = inhibition) at 1uM” value is given as -59%. `O=C(O)CCn1c2c(c3ccccc31)CCCC2`: the “hERG current change (%, negative = inhibition) at 1uM” value was 19.5%.

For `CC(=O)Nc1ccc(S(=O)(=O)Nc2ccc(-c3ccc4nnc(C)n4n3)cc2)cc1`, the “hERG current change (%, negative = inhibition) at 1uM” value is reported as -3.52%.

In the case of `O=C(Cn1nc(-c2ccccc2)c2ccccc2c1=O)Nc1ccc2c(c1)nc1n2CCOC1`, the “hERG current change (%, negative = inhibition) at 1uM” value is given as 13.3%.

Take `CSc1cccc(NS(=O)(=O)c2ccc(F)cc2)c1`: the “hERG current change (%, negative = inhibition) at 1uM” value is given as 7.73%.

For the molecule `Cc1nc(N)nc(SCc2ccc([N+](=O)[O-])cc2)c1N`, the “hERG current change (%, negative = inhibition) at 1uM” value is on record as -70.8%. As for `CC(C)[C@H](NS(=O)(=O)c1ccccc1)C(=O)OCn1nnc2ccccc2c1=O`, the figure is 4.31%. In the case of `O=[N+]([O-])c1cccc(Cl)c1CSc1ccccn1` it was 11%; in that of `Fc1ccc(N2CCN(Cc3cn[nH]c3-c3ccccc3)CC2)cc1`, -27%; in that of `Cc1ccc(NC(=O)c2cc(NC(=O)CCC(=O)O)ccc2N2CCCCC2)cc1`, 11.9%. On to `C=CCOc1ccccc1CN1CCCCCC1`, for which the “hERG current change (%, negative = inhibition) at 1uM” value was 11.6%.

Turning to `Cc1nn2c(NCCOCCO)c3c(nc2c1-c1ccccc1)CCCC3`, the “hERG current change (%, negative = inhibition) at 1uM” value is listed as -75.3%. On to `COc1ccc(/C=C(/NC(=O)c2ccc(Br)cc2)C(=O)N2CCOCC2)cc1`, for which the “hERG current change (%, negative = inhibition) at 1uM” value is on record as 7.06%. As to `CC1CCCCN1CC(O)COc1ccc(OCC(O)CN2CCCCC2C)cc1` (stereo not shown), the “hERG current change (%, negative = inhibition) at 1uM” value is given as 13.5%. Consider `COCCn1c(=N)c(C(=O)NCCc2ccc(OC)cc2)cc2c(=O)n3cccc(C)c3nc21`, for which the “hERG current change (%, negative = inhibition) at 1uM” value was -95.4%. Consider `CSCCC(NC(=O)OCc1ccccc1)C(=O)NCc1cccnc1` (stereo not shown), for which the “hERG current change (%, negative = inhibition) at 1uM” value is reported as 9.52%.

Consider `CCN(CC)CC(O)CN(c1ccccc1)S(=O)(=O)c1ccc2ccccc2c1.Cl` (stereo not shown), for which the “hERG current change (%, negative = inhibition) at 1uM” value was -78.5%. On to `CCN(CC(=O)NCc1ccc(Cl)cc1)C(=O)/C=C/c1ccccc1`, for which the “hERG current change (%, negative = inhibition) at 1uM” value is listed as -1.79%. In the case of `CCn1cc(C(=O)NCCCN2CC(C)CC(C)C2)c(=O)c2cc(S(=O)(=O)N(C)C)ccc21` (stereo not shown), the “hERG current change (%, negative = inhibition) at 1uM” value is recorded as -17.3%. For the molecule `CCOC(=O)C1=C(CSc2nncn2C)NC(=O)NC1c1cc(OCC)ccc1OCC` (stereo not shown), the “hERG current change (%, negative = inhibition) at 1uM” value was 5.34%. Regarding `COCCNC(=O)c1c[nH]n2c(=O)cc(C3CCN(C(=O)OC(C)(C)C)CC3)nc12`, the “hERG current change (%, negative = inhibition) at 1uM” value is given as 9.37%. With `COc1ccc(OC)c(NC(=O)CSc2nnc(CNC(=O)COc3ccc(Cl)cc3)o2)c1`, the “hERG current change (%, negative = inhibition) at 1uM” value was 2.4%.
